POLI inh: blocks human DNA polymerase iota activity; Q9UNA4; Potency, µM (highest dose often 115 µM), for the others: at the highest dose activity, negative = inhibition, hits mostly inhibitors; 390,000 compounds, 1% hits; Pol iota fluorescent replication assay, 10 min; note: potency is the fitted concentration of half-maximal effect
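Fluorescent replication assay read twice, at 0 min and 10 min after adding 50 nM (final) substrate. Enzyme (10 nM) and compounds were first incubated 15 min at room temperature; enzyme-free buffer wells were negative controls.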
Pol kappa inh-1: inhibitors of human DNA polymerase kappa. 400,000 compounds, 0.53% hits. Potency, µM (highest dose often 107 µM), for the others: at the highest dose activity, negative = inhibition, actives largely listed as inhibitors. AID 588579. purified Pol kappa, fluorescent DNA synthesis assay, 10 min. Q9UBT6; note: potency is the fitted concentration of half-maximal effect; % is set by controls: 0 for no effect and ±100 for the full control effect
Target sequence (Q9UBT6 whole entry, looked up): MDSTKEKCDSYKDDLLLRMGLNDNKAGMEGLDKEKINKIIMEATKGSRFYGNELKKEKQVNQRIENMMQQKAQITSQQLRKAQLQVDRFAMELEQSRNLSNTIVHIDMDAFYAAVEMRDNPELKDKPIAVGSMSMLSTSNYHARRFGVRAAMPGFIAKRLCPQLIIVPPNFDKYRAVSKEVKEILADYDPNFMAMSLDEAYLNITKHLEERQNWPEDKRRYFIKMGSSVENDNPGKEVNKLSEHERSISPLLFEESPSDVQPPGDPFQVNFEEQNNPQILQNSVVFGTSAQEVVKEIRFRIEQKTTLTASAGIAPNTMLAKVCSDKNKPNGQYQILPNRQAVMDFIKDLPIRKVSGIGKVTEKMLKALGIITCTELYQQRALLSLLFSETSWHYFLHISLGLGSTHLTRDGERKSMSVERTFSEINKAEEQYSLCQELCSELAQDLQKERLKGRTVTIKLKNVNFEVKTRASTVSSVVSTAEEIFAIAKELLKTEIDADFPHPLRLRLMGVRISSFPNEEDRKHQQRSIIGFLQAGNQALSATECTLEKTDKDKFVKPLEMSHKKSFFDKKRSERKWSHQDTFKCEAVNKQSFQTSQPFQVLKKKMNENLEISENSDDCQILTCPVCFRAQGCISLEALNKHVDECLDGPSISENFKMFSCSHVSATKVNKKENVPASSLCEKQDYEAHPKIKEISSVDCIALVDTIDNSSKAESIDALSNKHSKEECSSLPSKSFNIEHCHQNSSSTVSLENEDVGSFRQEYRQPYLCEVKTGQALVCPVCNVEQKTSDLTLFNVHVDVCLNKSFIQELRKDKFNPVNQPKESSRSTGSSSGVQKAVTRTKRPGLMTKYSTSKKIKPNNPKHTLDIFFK
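10 nM Pol kappa preincubated 15 min at room temperature with compounds, then reaction started with substrate at 50 nM final. Fluorescence read kinetically at 0 and 10 min; buffer-only wells served as negative control.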
Pol beta inh: DNA polymerase beta (human) inhibition; P06746; Pol beta primer extension/strand displacement, fluorescence kinetic; Potency, µM (highest dose often 114 µM), inactives show at the highest dose activity change, negative = inhibition, actives largely listed as inhibitors; 340,000 compounds, 1.3% hits; note: potency is the fitted concentration of half-maximal effect; % is set by controls: 0 for no effect and ±100 for the full control effect
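Reaction started by 50 nM substrate onto compound-treated Pol beta (10 nM, 15 min preincubation, room temperature); plates read at 0 min and 10 min. Normalized concentration-effect data fitted by four-parameter Hill equation.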
FEN1 inh: inhibitors of human flap endonuclease 1. Recombinant FEN1 flap cleavage, fluorescence, 15 min. 390,000 compounds, 0.35% hits. Potency, µM (titrated, usually from 114 µM), inactives show at the top dose activity change, negative = inhibition, hits mostly inhibitors. P39748; note: potency is the fitted concentration of half-maximal effect; % is set by controls: 0 for no effect and ±100 for the full control effect; nearly all actives have a fitted effect of over 65% in size
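Potency values derive from four-parameter Hill fits of normalized qHTS data. The reaction used 10 nM FEN1 preincubated 15 min at room temperature with compound, then 50 nM DNA substrate, read at 0 and 15 min.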
WRN helicase inh: blocks human WRN helicase. Q14191. WRN helicase unwinding, fluorescent forked duplex, kinetic. Potency, µM (top dose mostly 114 µM), for the others: at the highest dose activity change, negative = inhibition, actives largely listed as inhibitors. 360,000 compounds, 0.46% hits. AID 651768; note: potency is the fitted concentration of half-maximal effect; % is set by controls: 0 for no effect and ±100 for the full control effect; nearly all actives have a fitted effect of over 55% in size
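Enzyme (20 nM final) and test compound sit together 15 min at room temperature before substrate addition. Substrate is a single-forked duplex oligonucleotide (100 nM) labelled with fluorophore and quencher, with 2 mM ATP; helicase unwinding raises red fluorescence, read kinetically.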
Pol eta inh-1: blocks human DNA polymerase eta activity; Q9Y253; Potency, µM (series often up to 114 µM), inactives show at the highest dose activity change, negative = inhibition, actives largely listed as inhibitors; recombinant Pol eta, fluorescent DNA replication assay; 390,000 compounds, 1.2% hits; AID 588591; note: potency is the fitted concentration of half-maximal effect; % is set by controls: 0 for no effect and ±100 for the full control effect
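Pol eta (10 nM) was preincubated with compounds for 15 min at room temperature, after which fluorescent replication substrate (50 nM final) was added to start the reaction. Fluorescence was read kinetically at 0 and 10 min.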
PGK validate: blocks T. brucei phosphoglycerate kinase | shares compounds with Pol kappa inh-1 | TbPGK coupled GAPDH assay, Kinase-Glo luminescence | Potency, µM (top dose mostly 57.5 µM), for inactives: at the top dose activity change, negative = inhibition, hits mostly inhibitors | 500 compounds, 79% hits | AID 686980; note: potency is the fitted concentration of half-maximal effect; % is set by controls: 0 for no effect and ±100 for the full control effect; nearly all actives have a fitted effect of over 65% in size
POLI cherry-pick: Human Pol iota inhibitor confirmatory assay. AID 720496. shares compounds with Pol kappa inh-1. Pol iota primer extension, TAMRA/BHQ fluorescence. Potency, µM, hits mostly inhibitors. 1,500 compounds, 77% hits; note: potency is the fitted concentration of half-maximal effect
GALK confirm: galactokinase (human) inhibition, confirmation; shares compounds with Pol eta inh-1; purified GALK, Kinase-Glo ATP depletion luminescence; Potency, µM (titrated, usually from 115 µM), for the others: at the top dose activity, negative = inhibition, actives largely listed as inhibitors; 150 compounds, 70% hits
Redox cycling: redox cycling activity in phenol red-HRP assay; shares compounds with Pol eta inh-1; Phenol red-HRP H2O2 redox cycling, absorbance 600 nm; Potency, µM (top dose mostly 115 µM), for the others: at the highest dose activity change, negative = H2O2 signal, hits mostly inhibitors; 150 compounds, 40% hits
HEK293 viability: counter-screen for GALK inhibitors: HEK293 cell cytotoxicity; shares compounds with Pol eta inh-1; HEK-293 viability, ATP luminescence (CellTiter-Glo), 24/48 h; Potency, µM (titrated, usually from 46.1 µM), for inactives: at the highest dose activity change, negative = cytotoxicity, actives largely listed as inhibitors; 170 compounds, 10% hits; AID 2547; note: potency is the fitted concentration of half-maximal effect; % is set by controls: 0 for no effect and ±100 for the full control effect
Pol kappa inh-2: Pol kappa (human) inhibition, cherry-pick confirmation | shares compounds with Pol eta inh-1 | 920 compounds, 76% hits | Potency, µM, hits mostly inhibitors | purified Pol-kappa, fluorescent strand-displacement substrate; note: potency is the fitted concentration of half-maximal effect
Pol eta inh-2: Pol eta (human) inhibition, cherry-pick confirmation; shares compounds with Pol eta inh-1; Pol eta primer extension, TAMRA/BHQ fluorescence, 10 min; Potency, µM, usual class: inhibitors; 2,600 compounds, 64% hits; note: potency is the fitted concentration of half-maximal effect
Active calls of the source: *; u = inconclusive; x = not tested or not shown; [ ] = remark or other dose. Hits are enriched below; roughly 2.4% of the tested compounds scored in any of these assays. Calls come from the whole dose curve; as a rule, active = well fitted curve in the direction sought with a large enough effect; inconclusive = small, poorly fitted or top-dose-only effect, or another doubt; inactive = no such curve, though single readings can be large; an effect the other way counts as inactive or inconclusive.

SMILES | POLI inh | Pol kappa inh-1 | Pol beta inh | FEN1 inh | WRN helicase inh | Pol eta inh-1 | POLI cherry-pick | Pol eta inh-2 | others
O=C(O)C1Nc2c(Cl)cc(Cl)c(Cl)c2C2C=CCC12 (centres undefined) | 10µM* | 28.2µM* | x | 35.5µM* | 39.8µM* | 14.1µM* | 21.2* | 23.9*
CCOc1cc(C(=O)NCc2ccco2)cc(OCC)c1OCC | 31.1% | -4.1% | 18.3% | -9.7% | -3.8% | -8.6% | x | x
C/C=C/C=C\C(=O)Nc1cccc(C2=NOC3(C2)C[C@H](C(N)=O)N(C(=O)/C=C/C)C3)c1 (some centres undefined) | u | u | u | 0.3% | u | 22.4µM* | 33.6* | 37.9*
CN(C)C(=O)COC(=O)c1ccc(S(=O)(=O)NCc2ccco2)cc1 | u | u | 25.1µM* | 15.7% | -3.8%[11.6 µM] | 22.4µM* | 59.7* | 37.9*
C=C(C)C(=O)Oc1ccc(N=Nc2ccc(C)cc2)ccc1=O | u | 50.1µM* | x | u | 39.8µM* | 3.55µM* | 23.8* | 19* | PGK validate=1.46µM*;Pol kappa inh-2=10.6*
CC(C)(C)C1CCc2oc3ccc(NS(=O)(=O)c4ccc(C(=O)O)cc4)cc3c2C1 (centres undefined) | u | u | u | -21.6% | x | u | x | x | Pol kappa inh-2=u
CC(C)CNC(=O)C1Nc2ccc(C(F)(F)F)cc2C2C=CCC12 (centres undefined) | -5.1% | -32.3% | x | -11.9% | -4.6% | -4.9% | x | x
CCc1nnc(NC(=O)C(=O)c2cc(C)n(-c3ccccc3)c2C)s1 | -20.9% | -4.8% | 15.3% | -3.5% | x | 50.1µM* | u | 84.9* | Pol kappa inh-2=13.4*
COc1ccc(-c2nn(-c3ccccc3)cc2/C=N/Nc2cccc(C(=O)O)c2)cc1 | 70.9% | -14.1% | -0.3% | 5.8% | -19.9% | u | x | x
COc1ccc2nc(SCC(=O)NCc3ccccc3)[nH]c2c1 | 31.8% | -17.6% | 92.5% | 3.3% | -4.0% | 2.8% | x | x
O/C=c1\ccc2cccc3nc(C(F)(F)F)nc1c23 | 0.891µM* | u | 3.16µM* | 79.4µM* | 79.4µM* | 25.1µM* | 67* | 47.8* | Pol kappa inh-2=u
C=CCn1c(C)cc(C(=O)Cn2ncc(Cl)c(Cl)c2=O)c1C | 20µM* | u | 11.2µM* | -12.1% | u | 28.2µM* | u | 75.7*
COCCCNC(=O)c1cc(Sc2ccc(F)cc2)nc2ccccc12 | 21.9% | 0.9% | 2.3% | 7.4% | -24.8%[57.1 µM] | -13.7% | x | x
C=CCn1c(SCC(=O)O)nnc1-c1cccc(Cl)c1 | u | -1.9% | -3.1% | 36.4% | -10.4% | -14.9% | x | x
CCCCc1ccc(NC(=O)c2cc(-c3ccc(C)c(F)c3)on2)cc1 | -25.5% | -12.7% | 2.5% | -12.7% | x | -7.3% | x | x
Oc1ccc(/C=N/NC(=S)Nc2cccnc2)c(O)c1O | u | 2.24µM* | u | 4.47µM* | 10µM* | u | 2.67* | 3.01* | Pol kappa inh-2=2.99*
CO/N=C(/C(=O)N[C@@H]1C(=O)N2C(C(=O)O)=C(C[n+]3ccc(N)n3CCO)CS[C@H]12)c1csc(N)n1 | x | 4.2%[19.4 µM] | x | x | x | x | x | x
COc1ccccc1/C=N/NC(=O)CO | 12.9% | -3.8% | -14.8% | -0.9% | 4.1% | -17.0% | x | x
CN(CC(=O)Nc1cccc(F)c1)C(=O)c1cccc(-n2cccc2)c1 | 20µM* | u | x | -13.8% | 31.6µM* | 7.94µM* | 29.9* | 75.7*
COc1cc(SC)ccc1C(=O)Nc1nc2ccccc2[nH]1 | -1.3% | -2.7% | -8.3% | 3.6% | -0.8% | -18.5% | x | x | PGK validate=3.26µM*
CCCC(=O)Nc1ccc(Sc2ccc([N+](=O)[O-])cc2)cc1 | 11.8% | -17.9% | -5.3% | -15.3% | -11.2% | -11.2% | x | x
Cc1c(O)nc(SCC(=O)Nc2ccc3c4c(cccc24)CC3)n(-c2ccccc2)c1=O | 60.9% | -2.9% | u | -12.3% | -18.8% | -14.9% | x | x
CCCSc1nnc(NC(=O)CSc2sc3c(O)cc(=O)[nH]c3c2C#N)s1 | 8.91µM* | 20µM* | 20µM* | 35.5µM* | 10µM* | 3.16µM* | 67* | 30.1* | Pol kappa inh-2=10.6*
C=C(C)C(=O)Nc1ccc2c(c1)OCCOCCOCCO2 | u | 79.4µM* | 10µM* | u | u | 22.4µM* | x | 19* | PGK validate=u
Cc1[nH][nH]c(=O)c1C(c1ccc(-c2ccccc2C(=O)O)o1)c1c(C)[nH][nH]c1=O | 10µM* | u | 10µM* | 0.8% | -18.5%[11.6 µM] | 11.2µM* | 47.4* | 26.9* | GALK confirm=-11.4%;Redox cycling=6.68µM*;HEK293 viability=5.8%
Cc1c(Cl)cccc1NC(=O)CNc1ccccc1F | 9.4% | -14.2% | -5.1%[57.1 µM] | -0.4% | -30.7% | -11.6% | x | x
COc1ccc(-n2nc(C(=O)NCC(=O)Nc3ccccn3)c3ccccc3c2=O)cc1Cl | 0.8% | -14.0% | u | -15.4% | -6.7% | 10µM* | 15* | u
O=C(/C=C/c1ccco1)N(c1ccccn1)c1ccccn1 | u | 31.6µM* | 3.55µM* | u | 50.1µM* | 8.91µM* | 16.8* | 23.9*

Bioassay records (PubChem BioAssay)
